TTR transcr act – TTR transcription activation, primary screen; SH-SY5Y TTR promoter Gaussia luciferase, luminescence; 100% = recombinant luciferase protein wells; activation, % at 16.7 µM; 92,000 compounds, 1.3% hits;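 active means activation above the mean of all tested compounds plus 3 SD, cut at about 9.5% in these data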;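 further: cells exposed to compounds for one day before reading; 0% = median of all test compound wells on the plate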
HuH7 TTR inh – decreases TTR transcription in HuH7 cells in activator counter-screen | shares compounds with TTR transcr act | HuH7 TTR promoter-Gaussia luciferase reporter, luminescence | inhibition, % at 16.7 µM | 1,100 compounds, 4% hits | AID 1117279;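 active means average inhibition above the solvent-only control wells' mean plus 3 SD, cut at about 15% in these data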;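 further: 0% = cells with DMSO only and 100% = cells with inhibitor control FD; inhibitors lower well luminescence so higher value means more inhibition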
TTR act confirm – confirmation of human transthyretin transcription activators | shares compounds with TTR transcr act | SHSY5Y TTR promoter Gaussia luciferase, luminescence; 100% = purified Lucia enzyme wells, no cells | activation, % at 16.7 µM | 1,100 tested, under 10 active | AID 1117280;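 active means mean activation above a set limit taken from the earlier primary screen, cut at about 11% in these data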;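 further: 0% = DMSO-treated cells and 100% = recombinant Lucia luciferase without cells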
An asterisk follows results filed as active. The sample as a whole holds a higher share of hits than the screen did.

SMILES | TTR transcr act | others
CC(=O)N/C(=C\c1ccccc1)C(=O)N1CCOCC1 | -2.0
COCC(=O)Nc1cc(OC)ccc1OC | 6.1
O=C(CCSc1ccccc1)NCC1CCCO1 (stereo not given) | 15.2* | HuH7 TTR inh=-4.6;TTR act confirm=0.0
O=C(Nc1nc2ccccc2s1)c1cccc(S(=O)(=O)N2CCc3ccccc32)c1 | -1.9
Cc1ccc(N(C(=O)c2snc(C(N)=O)c2N)C(C(=O)NC2CCCC2)c2ccco2)cc1 (stereo not given) | -3.1
COC(=O)C1CN(CCc2ccccc2)CCS(=O)(=O)N1Cc1ccccc1F (stereo not given) | 2.9
COC(=O)[C@H](Cc1ccccc1)N1CC=CS1(=O)=O | 1.5
CC(C)(C)C(=O)Nc1nc(NC(=O)C(C)(C)C)nc(-c2ccccc2Cl)n1 | 10.5* | HuH7 TTR inh=0.5;TTR act confirm=-0.7
COc1ccc(-c2[nH]nc3oc(=O)cc(C)c23)cc1 | 16.1* | HuH7 TTR inh=-17.5;TTR act confirm=-0.6
CC(=O)Nc1ccc(C(=O)N2CCCC2)cc1 | 0.4
COc1ccc(OC)c(N=C(C)C2=C(O)COC2=O)c1 | -0.2
O=S(=O)(Nc1cccc2ccccc12)c1cccc2nonc12 | -0.9
Cc1ccc(C(=O)NCCNC(=O)c2ccc(C)nc2)cc1 | 0.8
CCCC[C@H](C(=O)N(CC)c1ccccc1)[C@@H](O)c1ccc(C(C)=O)cc1 | 0.8
Cc1ccc(NC(=O)c2ncn(CCCNCC3CCCCC3)n2)cc1C | 1.6
CN(CCc1ccccc1)C(=O)c1ccc(NC(=O)Cc2cccc(NC(=O)C3CCN(C(=O)C4CCCCC4)CC3)c2)cc1 | 11.3* | HuH7 TTR inh=-14.1;TTR act confirm=1.3
CC(O)(c1ccc(F)c(F)c1)c1nc(-c2cccc(C(=O)O)c2)cs1 (stereo not given) | 13.2* | HuH7 TTR inh=-35.2;TTR act confirm=-0.8
CC(C)c1ccc2[nH]c(O)c(N=NC(=O)c3ccc(CSc4nncn4C)cc3)c2c1 | 8.6
O=C(Cc1c(O)c2ccccc2[nH]c1=O)NCc1ccccc1F | 14.1* | HuH7 TTR inh=-18.2;TTR act confirm=-0.2
COCCNC(=O)/C(C#N)=C/C=C/c1ccccc1[N+](=O)[O-] | -1.1
CCOc1ccc(CCNC(=O)Cc2ccccc2)cc1OCC | 0.8
CN(C)CC(CCC(CN(C)C)C(O)(c1ccccc1)c1ccccc1)C(O)(c1ccccc1)c1ccccc1 (stereo not given) | 10.8* | HuH7 TTR inh=52.8*;TTR act confirm=0.5
Cn1nc(CC(=O)NC2CCCCC2)c2ccccc2c1=O | 10.1* | HuH7 TTR inh=0.4;TTR act confirm=-0.9
CC(=O)N1C[C@H]2CON(C)[C@H]2C[C@H]1c1ccccc1 | -0.6
O=C(CSc1nnc(CNC(=O)c2ccccc2)o1)Nc1ccc2c(c1)OCO2 | 0.1
SMILES | TTR transcr act | others
O=C(O)c1ccc(CSc2nnc(Cc3ccccc3)o2)cc1 | 12.5* | HuH7 TTR inh=42.3*;TTR act confirm=-2.3
CC(C)CC1(C2CCCC2)NC(=O)NC1=O (stereo not given) | 1.6
O=C(NCCc1nccs1)C1CCC(=O)N(Cc2cccc(C(F)(F)F)c2)C1 (stereo not given) | 3.7
CCCCn1c(=O)n(Cc2cccc(F)c2)c(=O)c2c1ncn2Cc1ccco1 | 19.3* | HuH7 TTR inh=-4.8;TTR act confirm=-0.3
COC(=O)[C@]12C[C@H](CC(=O)NCc3ccccc3)C(=O)N(Cc3cccc4ccccc34)C1=C[C@H](C(C)C)O[C@@H]2C1CC1 | -1.4
C/C(=N\OC(=O)c1ccc(F)cc1)c1ccc(F)c(F)c1 | -0.5
N/C(CN1CCCCC1)=N\S(=O)(=O)c1cc(Cl)cc(Cl)c1 | 1.1
NC1=NC(=O)/C(=C/c2ccccc2OCC(=O)Nc2ccc(F)cc2)S1 | 9.9* | HuH7 TTR inh=5.1;TTR act confirm=0.0
NCCC(=O)Nc1ccc(Cl)cc1C(=O)c1ccc[nH]1 | 2.5
C[C@H]1[C@@H](NC(=O)C#Cc2ccccc2)CC[C@@]23CCCN2C(=O)CCC[C@@H]13 | -1.4
CC(C)(C)N1NC2(CCCCC2)NC1=S | 11.8* | HuH7 TTR inh=-15.7;TTR act confirm=0.6
Cn1nnnc1SCc1nc2ccccc2[nH]1 | -0.8
O=C1[C@H]2[C@@H](/C=C/c3ccccc3)N3C(=O)CN(CCO)C(=O)[C@@]3(Cc3ccccc3)[C@H]2C(=O)N1c1ccccc1 | -0.3
O=C(Nc1ccccc1)c1cc(C2CCCN(C(=O)C3CC3)C2)on1 (stereo not given) | 10.0* | HuH7 TTR inh=-10.2;TTR act confirm=0.3
CC(O)(c1ccccc1)c1nc(-c2cccc(C(=O)O)c2)cs1 (stereo not given) | 1.1
O=C1OCc2ccc(NS(=O)(=O)c3ccc(C(F)(F)F)cc3)cc21 | 0.6
C[C@H]1[C@@H](OC(=O)Nc2ccccc2C(F)(F)F)CC[C@@]23CCCN2C(=O)CCC[C@@H]13 | 4.0
Cc1ccc(Nc2n[nH]c(=S)s2)cc1F | 3.9
C#CNC(=O)C1(CC=C)CCNCC1 | 0.5
O=C(c1ccc(Cl)c(F)c1F)N1CCOCC1 | 4.7
CC1=C(C(=O)N(C(C)C)C(C)C)CC(CC(=O)NCc2cccs2)C(=O)N1Cc1ccc(F)cc1 (stereo not given) | 0.9
COc1cc(OC)cc(-c2csc(N3CCC(C(N)=O)CC3)n2)c1 | 0.9
CCOC(=O)NC(CC(=O)O)c1ccc(OC)c(OC)c1 (stereo not given) | 9.7* | HuH7 TTR inh=5.8;TTR act confirm=-0.9
COc1ccc(N2CCN(S(=O)(=O)c3ccc4c(c3)NC(=O)CC(=O)N4)CC2)cc1 | -2.4
COc1ccc2[nH]c3c(c2c1)CCN1C(=O)N([C@@H](C)C(=O)NC2CCN(Cc4ccccc4)CC2)C(=O)[C@]31C | 3.0
SMILES | TTR transcr act | others
COc1cc2c(c(OC3OC(CO)C(O)C(O)C3O)c1)C(=O)CC(c1ccc(O)cc1)O2 (stereo not given) | 0.3
COc1ccc(OC)c(CN2C(=O)CCCC2(C)c2nnnn2C2CCCC2)c1 (stereo not given) | -0.1
COc1ccc(-n2nnnc2SC(C)C(N)=O)cc1 (stereo not given) | 2.5
COc1ccc(CN(CC2CCC(C(=O)O)CC2)C(=S)Nc2ccc(C)c(Cl)c2)cc1 (stereo not given) | 0.1
CCCN=C1N(C)C[C@@H]2[C@@H]3C(=O)N(C)C(=O)[C@@H]3[C@](C)(C(=O)OC)N12 | 0.2
Cc1cccc2c1CCC1CN(Cc3ccccc3)S(=O)(=O)N21 (stereo not given) | -0.9
COc1cc2c(cc1OC)C(c1cccnc1)CC(=O)N2 (stereo not given) | 0.0
Nc1nc(Nc2ccccc2)nc(N2CCOCC2)c1[N+](=O)[O-] | 1.4
CCCc1cc(Nc2ccc(C)cc2)n2ncnc2n1 | -2.1
CN(Cc1ccon1)C(=O)C1CCC(=O)N(CCc2ccc(Cl)cc2)C1 (stereo not given) | 1.2
C#CCNc1c2c(nc3ncnn13)CC(C)CC2 (stereo not given) | -0.8
CN(C)CCCNC(=O)c1ccc(Cl)c(S(=O)(=O)N(C)c2ccccc2)c1 | 3.3
COc1ccc(NC(=O)CSc2nc(N)c(NC(=O)c3ccccc3F)c(=O)[nH]2)cc1 | -1.2
Oc1[nH]c2ccccc2c1N=NC(=S)NCCc1ccccc1 | 7.4
CC(=O)c1cc(C#N)c(Oc2ccccc2)nc1C | -2.3
CCC(c1nnnn1-c1ccc2c(c1)OCCO2)N1CCN(C(C)=O)CC1 (stereo not given) | 0.5
CCOC(=O)Cn1c(=O)oc2cc(S(=O)(=O)N3CCN(c4ccccn4)CC3)ccc21 | -0.7
Cc1cc(C)c(C#N)c(SCc2ccc([N+](=O)[O-])cc2)n1 | 9.5
Cc1ccsc1C(=O)Nc1nnc(-c2ccco2)o1 | 16.2* | HuH7 TTR inh=0.1;TTR act confirm=0.5
Cn1nc(CC(=O)NC2CCCCCC2)c2ccccc2c1=O | 1.4

High-throughput results from PubChem BioAssay.
